Screening results (PubChem BioAssay)
HGIII-sPLA2 inh – Inhibits HGIII-sPLA2 liposome hydrolysis, primary screen. Q9NZ20. QFRET BODIPY PC-A2 liposome hydrolysis, fluorescence. inhibition, % at 12.2 µM. 370,000 compounds, 0.56% hits. AID 743126;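 active = inhibition above mean plus 3 SD of compounds lying within the high and low control bounds, cut at about 19% in these data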;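 also: 0% = median of test compound wells and 100% = no enzyme DMSO wells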
ADAM17 inh – inhibitors of human ADAM17. recombinant ADAM17, EDANS/DABCYL FRET peptide cleavage. AID 720648. 370,000 compounds, 0.83% hits. inhibition, % at 6.95 µM. P78536;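 active = inhibition above the mean of compounds lying between control limits plus 3 SD, set per campaign, cut at about 8.5% in these data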;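 also: 0% = DMSO-only wells as the low control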
Target sequence (P78536 215-824 limits assumed): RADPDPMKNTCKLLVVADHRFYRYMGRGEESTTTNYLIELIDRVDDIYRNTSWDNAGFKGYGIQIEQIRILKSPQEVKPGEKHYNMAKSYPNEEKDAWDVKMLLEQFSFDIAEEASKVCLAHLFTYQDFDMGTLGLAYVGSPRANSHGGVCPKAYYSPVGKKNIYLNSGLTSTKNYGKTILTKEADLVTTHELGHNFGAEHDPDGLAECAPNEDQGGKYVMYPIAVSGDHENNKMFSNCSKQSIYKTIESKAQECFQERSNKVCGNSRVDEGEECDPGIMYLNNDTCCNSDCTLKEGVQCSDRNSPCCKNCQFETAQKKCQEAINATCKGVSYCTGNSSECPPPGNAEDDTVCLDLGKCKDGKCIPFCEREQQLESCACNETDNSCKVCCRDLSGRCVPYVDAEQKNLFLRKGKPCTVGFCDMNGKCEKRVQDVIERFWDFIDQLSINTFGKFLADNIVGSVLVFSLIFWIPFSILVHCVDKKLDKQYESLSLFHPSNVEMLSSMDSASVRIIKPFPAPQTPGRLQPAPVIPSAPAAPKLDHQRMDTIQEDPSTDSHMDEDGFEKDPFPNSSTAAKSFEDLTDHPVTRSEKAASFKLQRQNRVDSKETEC
ADAM10 inh – ADAM10 inhibition, QFRET primary screen. inhibition, % at 7 µM. O14672. 370,000 compounds, 0.62% hits. recombinant ADAM10, EDANS/DABCYL FRET peptide cleavage, 3 h;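 active = inhibition above a per-campaign cutoff equal to the mean of compounds falling between control-based bounds plus 3 SD, cut at about 20% in these data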;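 also: 0% = DMSO wells while the 100% control is not disclosed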
FAS-TE inh – blocks the thioesterase domain of human fatty acid synthase; 360,000 compounds, 0.67% hits; inhibition, % at 15 µM; recombinant FAS-TE, OMFH fluorogenic substrate, fluorescence endpoint; P49327;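 active = compounds whose normalised, plate-corrected inhibition of enzyme fluorescence in the single-dose primary screen is 50% or more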;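 also: 0% = DMSO with enzyme and 100% = substrate without enzyme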
GRIN3A LBD mod – NR3A (human) ligand-binding domain modulation | 340,000 compounds, 2.5% hits | Tm shift relative to glycine control, % at 25 µM | NR3A LBD differential scanning fluorimetry, Tm shift; 0% = protein alone, 100% = glycine-bound protein;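 active = melting temperature shift of at least 10% of the positive control shift, at one fixed dose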
An asterisk follows results filed as active; i = inactive; . = not tested or not shown. Shown are actives, neighbours in structure and some others; about 4.3% of the full set was active somewhere.

SMILES	HGIII-sPLA2 inh	ADAM17 inh	ADAM10 inh	FAS-TE inh	GRIN3A LBD mod
N#CCC(=O)Nc1ccc(C(=O)Nc2ccc3c(c2)OCO3)cc1	-29	0	-1	-1	29*
Cc1nc2ccc(NC(=O)c3nn(C(C)C)c(=O)c4ccccc34)cc2s1	-21	2	6	3	17*
CCOc1cc(/C=N/NC(=O)Cn2nc([N+](=O)[O-])cc2C)cc(Br)c1OCc1ccccc1C	8	-6	-5	18	13*
S=C(NCCCc1ccccc1)Nc1ccc(Cl)cc1	-23	8	10	39	22*
CCOC(=O)c1ccc(NC(=O)c2cccc(S(=O)(=O)N3c4ccccc4CC3C)c2)s1 (configuration not stated)	6	0	5	21	25*
O=C(O)c1cc(NC(=O)c2ccc3c(c2)C(=O)N(Cc2ccccc2)C3=O)cc(C(=O)O)c1	3	-3	-8	11	14*
CCc1c(Cc2ccccc2)ncn1CCc1ccccc1OC	-3	0	-2	.	.
COCCCNC(=O)C[C@H]1C[C@@]2(C(=O)OC)C(=C[C@H](C(C)C)O[C@@H]2C2CC2)N(Cc2ccc(Cl)cc2Cl)C1=O	12	5	8	.	.
COc1cc(NC(=O)c2ccccc2Cl)ccc1NC(=O)c1cccs1	0	-2	5	4	0
O=C(NCCOc1ccccc1)c1ncn[nH]1	0	1	9	-11	10*
O=C(CCc1ccccc1)N[C@H]1[C@H](OCc2ccccc2)CCC[C@@]12C(=O)N(Cc1ccccc1)c1ccc(-c3ccsc3)cc12	2	5	7	.	.
Nc1nc2c(-c3ccc(Br)cc3)nnn2c2ccccc12	17	-13	-10	-9	37*
COc1ccc(C2c3ccccc3NC3C2C(=O)N(Cc2ccc(OC)cc2OC)[C@H]3Cc2ccccc2)cc1 (some centres not stated)	5	-9	-9	.	.
O=C(Nc1nccs1)c1ccc(-c2ccc(Cl)cc2)o1	-6	-10	-20	17	20*
CCCCC(=O)NC(c1ccc(C(C)C)cc1)c1ccc2cccnc2c1O (configuration not stated)	13	2	11	-2	-4
Fc1ccc(Nc2nc(NCc3ccco3)c3ccccc3n2)cc1	-3	-16	-39	21	10*
Cc1nc2sc(C(=O)NCc3nccs3)c(N)c2c(C)c1Cl	3	-6	-26	.	.
COC(=O)C1=C(C)N(Cc2cccc(C(F)(F)F)c2)C(=NCC2CC2)NC1c1cccc(F)c1 (configuration not stated)	-6	-4	-5	.	.
O=C(NC1CCCCN(Cc2cccc(C(F)(F)F)c2)C1=O)c1c(F)cccc1F (configuration not stated)	1	-1	-2	.	.
COc1ccc2c(c1)[C@@]1(OCCC=C[C@H]1C)C(=O)N2Cc1ccc(Br)cc1	0	5	9	.	.
Cc1cccc(-n2c(-c3csc(C(C)C)c3)n[nH]c2=S)c1	13	3	7	-2	-2
COc1cccc(NC(=O)C2CCN(S(=O)(=O)c3ccc4c(c3)N(C(C)=O)CCO4)CC2)c1	-3	3	-2	-3	18*
O=C(CSc1nnc(COc2ccccc2)n1Cc1ccco1)Nc1ccc(OCc2ccccc2)cc1	-17	2	3	.	.
Cc1ccc(-c2csc(NC(=O)COC(=O)c3cccc(S(=O)(=O)N4CCOCC4)c3)n2)cc1	2	-3	6	.	0
O=C(Nc1cccc([N+](=O)[O-])c1)Nc1cccs1	-7	-1	0	6	19*
SMILES	HGIII-sPLA2 inh	ADAM17 inh	ADAM10 inh	FAS-TE inh	GRIN3A LBD mod
Cc1ccc(C)c(N2CCN(C(=O)CCc3nc(-c4cccc(Cl)c4)no3)CC2)c1	1	-1	3	26	17*
O=C(NC(=S)Nc1cccc2cc(O)ccc12)c1ccccc1Br	-4	-2	-4	12	1
CN(C)C=NC(=O)c1ccc([N+](=O)[O-])c(CS(=O)(=O)c2ccc(Cl)cc2)c1	1	-3	-5	23	13*
C/C(C=NNC(=O)CSc1nc2ccccc2n1C)=C\c1ccccc1	-5	4	8	.	.
C=CCNC(=O)CN(C(=O)c1csc2ccc(Cl)cc12)c1cccc(Br)c1	-1	4	5	.	.
O=C(Nc1cccc2ncccc12)c1ccc(F)cc1	-1	2	3	-4	12*
CCOc1ccc(C(=O)NCc2ccccc2)cc1Br	-2	2	5	7	12*
CC[C@@]12C(=O)N(c3cccc(Cl)c3)C(=O)N1[C@H](c1ccc(Br)cc1)[C@@H]1C(=O)N(C(C)(C)C)C(=O)[C@@H]12	-40	5	13	56*	-5
Cc1cccc(NC(=O)C2CCCN2S(=O)(=O)c2cccc3cccnc23)c1C (configuration not stated)	-1	2	6	.	.
CSc1cccc(NC(=O)CCCOc2ccccc2)c1	-12	4	10	12	1
COc1cccc(N2CCN(C(=O)COc3cc(=O)n(C)c4ccccc34)CC2)c1	10	0	-8	.	.
O=C(CCS(=O)(=O)c1ccccc1)Nc1ccc(F)cc1F	4	1	-4	.	.
CCOc1ccc(NC(=S)NC(=O)c2cncc(Br)c2)cc1	-4	8	7	0	-1
CC1(C)Cc2c(sc(NC(=O)c3ccccc3)c2C(=O)O)CO1	-3	-2	1	-2	10*
CNc1oc(-c2ccccc2)nc1S(=O)(=O)c1ccc(C)cc1	-8	-12	-83	12	0
Cc1cccc(NC(=S)NCCSc2ccc(Cl)cc2)c1	-10	-1	8	40	14*
C=CCn1c(SCc2ccc(C(=O)Nc3nccs3)cc2)nnc1-c1ccc(C)c(Cl)c1	-23	8.8*	8	26	-4
O=C(N/N=C1\CCCc2c1[nH]c1ccc(Cl)cc21)c1ccncc1	-4	-11	-35	5	-12
O=C(COc1ccccc1C(=O)O)Nc1nc2ccc([N+](=O)[O-])cc2s1	-4	-4	-7	9	14*
